Reference: article PMC4552634, “A New Set of Chemical Starting Points with Plasmodium falciparum Transmission-Blocking Potential for Antimalarial Drug Discovery” (PLoS ONE, 2015)
About 3,200 (25%) of roughly 13,000 compounds showed an effect of 50% or more. Some of the results follow.

What follows are molecules tested on P. falciparum stage V gametocytes. Conditions: 48 h, 5 µM; inhibitor.
Design: BacTiter-Glo ATP luminescence viability of purified stage V gametocytes in 384-well plates, per cent inhibition versus DMSO

| Compound | % Inhibition [%] |
| --- | --- |
| COc1cc(O)c2c(=O)c(OC)c(-c3cccc(Cl)c3OCC(=O)O)oc2c1OC [TCMDC-131682] | 2.376 |
| COc1cccc(N(CCCN2C(=O)c3cccc4cccc(c34)C2=O)C(=O)c2ccccc2C)c1 [TCMDC-124157] | 34.34 |
| O=C(Nc1ccc(Cl)cc1)c1ccc(CN2CCCN(Cc3ccccc3)CC2)cc1 [TCMDC-136401] | -26.98 |
| COc1ccc2nc3cc(Cl)ccc3c(NCCCCN)c2c1 [TCMDC-137526] | 92.71 |
| COc1ccc(CN2CCC(NCc3cccc(-n4ccnc4)c3)CC2)cc1 [TCMDC-141651] | 14.29 |
| Fc1cccc(COc2ccc(Nc3ncnc4sc(C#C[C@H]5CCCN5)cc34)cc2F)c1 [TCMDC-134429] | -0.575 |
| Oc1c(Cl)cc(Nc2nccc(Nc3ccc(Oc4ccccc4)cc3)n2)cc1Cl [TCMDC-138588] | -66 |
| C=C(NC(=O)C1CCCCC1)C(=O)OC [TCMDC-131685] | 0.06563 |
| CC(CCNc1c2ccccc2nc2ccccc12)N1CCN(C)CC1 (stereo not drawn) [TCMDC-138011] | 98.03 |
| c1ccc(CNCCn2c(-c3ccc4c(c3)CCO4)nc3c(N4CCCC4)cccc32)cc1 [TCMDC-134289] | 92.48 |
| Cn1nc(-c2ccccc2F)c2cc(C(=O)Nc3cccnc3)sc21 [TCMDC-123581] | -8.367 |
| Cc1cc(O)c(-c2cc(C(=O)Nc3cccnc3)[nH]n2)cc1C [TCMDC-124307] | 6.508 |
| CCOc1ccccc1C1CCN(CCCCNC(=O)c2ccc(NC(=O)c3ccc(Cl)cc3)cc2)CC1 [TCMDC-138369] | -17.64 |
| O=C(Nc1ccc(Cl)c(Cl)c1)Nc1ccccc1N1CCNCC1 [TCMDC-133727] | 92.01 |
| O=C(Cc1ccccn1)Nc1cccc(-c2cccc(-c3nc4ccc(C(F)(F)F)cc4[nH]3)c2)c1 [TCMDC-132177] | -14.6 |
| COc1cc(C=Cc2ccc3ccccc3n2)cc(Br)c1OCC(=O)N(C)C [TCMDC-124818] | 44.47 |
| Cc1nc2nc(N)nc(N)c2c(C)c1Cc1ccccc1I [TCMDC-137243] | -2.242 |
| Cc1ccc2cc(NC(=O)c3cccc(C(=O)Nc4ccc5nc(C)ccc5c4)n3)ccc2n1 [TCMDC-139460] | -22.62 |
| CCOc1ccc(-c2nonc2NC(=O)c2ccc(F)cc2)cc1OCC [TCMDC-125209] | 63.55 |
| Cc1cccc2nc(-c3ccc(-c4ccc(NC(=O)Nc5ccc(Cl)c(Cl)c5)cc4)s3)[nH]c12 [TCMDC-133273] | -52.78 |
| Cn1nccc1C(=O)NCCNCc1ccc(-c2ccc(-c3nc4ccccc4[nH]3)s2)cc1.O=C(O)C(F)(F)F [TCMDC-133004] | -2.407 |
| O=C(/C=C/c1ccc(F)cc1)NC1CCC(CCN2CCc3ccc(-n4cccn4)cc3CC2)CC1 (centres unmarked) [TCMDC-140323] | -53.18 |
| CC[C@H](C)CNC(=O)c1cncc(-c2ccc(CNC3CCCC3)cc2)c1 [TCMDC-134232] | 8.826 |
| CC(C)CNCc1ccc(-c2cccc(CNC3CCN(Cc4ccccc4)CC3)c2)cc1 [TCMDC-140480] | 110 |

| Compound | % Inhibition [%] |
| --- | --- |
| CNC(=O)c1cnc(Nc2ccc(N3CCOCC3)cc2)nc1Nc1cccc(OC)c1 [TCMDC-141386] | -63.88 |
| CCCCCCCn1c(=N)n(CC(O)c2ccc(Cl)c(Cl)c2)c2ccccc21 (stereo not drawn) [TCMDC-124065] | 113.9 |
| Cc1cc(NC2CCN(CC3CCCCC3)CC2)nc(Nc2ccccc2Cl)n1 [TCMDC-137017] | -7.805 |
| O=C(Nc1ccc(-c2cccc(CN3CCC(O)CC3)c2)cc1)c1cccc(Cl)c1 [TCMDC-132665] | -3.105 |
| CC(C)CNCc1cccc(-c2cccc(CN(C(=O)NC3CCCCC3)C3CCN(Cc4ccccc4)CC3)c2)c1 [TCMDC-140627] | 95.46 |
| O=C(Nc1ccc(Cl)cc1)N1CCN(C2CCCCC2)CC1 [TCMDC-125819] | 10 |
| CCCCCCN(CCCCCC)CC(O)c1cc(-c2ccc(Cl)cc2)nc2c(C)cc(C)cc12 (stereo not drawn) [TCMDC-125503] | -72.43 |
| CCCCCCCc1c(C)[nH]c2ccc(F)cc2c1=O [TCMDC-137269] | 73.68 |
| CCCCCCCCS(=O)(=O)NCCCC1CCN(CCCCCNC(=O)C=Cc2ccc(Cl)c(Cl)c2)CC1 [TCMDC-139588] | 108.5 |
| O=C(c1cc(-c2cccs2)[nH]n1)N1CCN(S(=O)(=O)c2ccc(Cl)s2)CC1 [TCMDC-124701] | 26.12 |
| Cc1ccc2nc(C)cc(N/N=C/c3ccc([N+](=O)[O-])cc3)c2c1 [TCMDC-142070] | 109.1 |
| COC(=O)CCCCOc1c(OC)cc(Cc2cnc(N)nc2N)cc1OC [TCMDC-137353] | 24.77 |
| O=C(/C=C/c1ccccc1O)NCCCCCN1CCC(c2c[nH]c3ccccc23)CC1 [TCMDC-139697] | 92.48 |
| COc1ccc(CNC2CCN(C)CC2)cc1-c1ccc(S(=O)(=O)NCCc2ccccn2)c(C)c1 [TCMDC-132271] | 72.47 |
| COc1cccc(-c2nn(C)c3sc(C(=O)NCCN(C)Cc4ccccc4)cc23)c1 [TCMDC-123583] | -8.796 |
| Nc1ccc(-c2ccc(NC(=O)Nc3cc(C(F)(F)F)ccc3F)cc2)cn1 [TCMDC-133410] | 11.7 |
| CCCCCCCn1c(=O)c(C(=O)Nc2c(C)cccc2C)c(O)c2ccccc21 [TCMDC-124465] | 13.41 |
| CN1CCN(c2cccc(Nc3nccc(NCC(O)c4ccccc4)n3)c2)CC1 (centres unmarked) [TCMDC-136468] | 11.64 |
| CC(C)C[C@H](NC(=O)c1ccc(OCCN2CCOCC2)cc1)C(=O)N[C@H](/C=N/N1CC(=O)NC1=O)CCc1ccccc1 [TCMDC-136155] | 17.61 |
| CCCNCc1ccc(-c2ccc(CN(CCOC)C(=O)CCCOCc3ccccc3)cc2)nc1 [TCMDC-141543] | 33.78 |
| COc1ccccc1N1CCN(C(C(=O)NCc2ccc(C)cc2)c2ccc(C)cc2)CC1 (centres unmarked) [TCMDC-135501] | -5.21 |
| N#Cc1ccc(-c2ccc(C(=O)NCCCCN3CCC(c4ccc5c(c4OCc4ccccn4)CCCC5)CC3)cc2)cc1 [TCMDC-138737] | 66.39 |
| CCNc1cc(C(=O)N[C@@H](Cc2ccccc2)[C@H](O)CNC2(CC)CC2)cc(N2CCCCS2(=O)=O)c1 [TCMDC-135176] | 3.927 |
| CCc1cccc2c(C#N)cn(CC(=O)Nc3ccc(OC)cc3)c12 [TCMDC-123527] | 78.76 |

| Compound | % Inhibition [%] |
| --- | --- |
| CCN(CC)CCN(Cc1ccc(-c2ccc(C(F)(F)F)cc2)cc1)C(=O)Cn1c(CCc2ccc(F)c(F)c2)nc(=O)c2ccccc21 [TCMDC-140948] | 78.31 |
| Cc1cc(C)cc(CC(=O)N2CCC(n3c(C)nc4ccc(C)cc43)CC2)c1 [TCMDC-124789] | 80.51 |
| CCc1nn2c(Nc3ccncc3)cc(C)nc2c1-c1ccccc1 [TCMDC-124917] | 106.8 |
| O=C(CCC1CCCC1)N(Cc1ccc(-c2ccc(CNCCc3ccccn3)cc2)cc1)CC1CCCCN1 (stereo not drawn) [TCMDC-141445] | 104.1 |
| CN(CC(=O)Nc1ccc(F)cc1)C(=O)c1ccc(-c2ccc(F)cc2)o1 [TCMDC-125342] | 61.72 |
| Cc1noc(C)c1-c1ccc2c(Nc3ccccc3C(C)(C)C)c(C(=O)NCc3ccccc3)cnc2c1.Cl [TCMDC-136366] | -19.07 |
| CN(CCCCNC(=O)c1cc2ccccc2[nH]1)C1CC2(CCN(C(=O)OC(C)(C)C)CC2)c2ccccc21 (stereo not drawn) [TCMDC-132884] | 36.87 |
| COc1ccccc1CCNc1nc(C)cc(N[C@@H](CC(C)C)C(=O)Nc2ccccc2)n1 [TCMDC-134808] | 19.68 |
| CC(C)(C)OC(=O)N1CCC(C2CCN(C(=O)OC(C)(C)C)CC2)CC1 [TCMDC-132002] | 7.482 |
| Clc1nc2ccccn2c1C=Cc1ccc2ccccc2n1 [TCMDC-125327] | -7.636 |
| Cc1nnc2c(NC(=O)NC3CCCC3)cc3cc(-c4ccc(CN5CCN(C)CC5)cc4)ccc3n12 [TCMDC-136717] | 93.03 |
| COC(=O)CCCOc1cc(Cc2cnc(N)nc2N)cc(OC)c1OC [TCMDC-137557] | 8.428 |
| Cc1cc2nc(NC3=NC4(c5ccccn5)N=C(Nc5nc6cc(C)c(C)cc6[nH]5)NC4(c4ccccn4)N3)[nH]c2cc1C (centres unmarked) [TCMDC-139105] | -75.39 |
| Cc1cccc2nc(-c3ccc(-c4ccc(CNCCCNS(C)(=O)=O)cc4)s3)[nH]c12.O=C(O)C(F)(F)F [TCMDC-133085] | 13.51 |
| COc1ccc(NS(=O)(=O)c2ccc(C(=O)Nc3ccc(C(F)(F)F)cc3)cc2)cc1N1CCN(CC2CC2)CC1 [TCMDC-141778] | -16.52 |
| Cc1ccc(Cc2c(N)nc3nc(N)nc(N)c3c2C)cc1 [TCMDC-138063] | 9.056 |
| COc1ccccc1-n1ccnc1SCC(=O)Nc1cccc(C(F)(F)F)c1 [TCMDC-123546] | 51.1 |
| CCCCOc1ccc(CNCCCCCCNCc2ccc(OCCCC)c3ccccc23)c2ccccc12 [TCMDC-137281] | 121.9 |
| CCc1c(CCNCCCCCCNCc2ccc3c(c2CC)OCO3)ccc(OC)c1OC [TCMDC-132068] | 92.52 |
| O=C(NC12CC3CC(CC(C3)C1)C2)C(=O)c1c[nH]c2ccccc12 [TCMDC-123481] | -3.925 |
| COc1ccc2nccc([C@@H](O)CN3CCC(NCc4ccc5c(c4)NC(=O)CS5)CC3)c2n1 [TCMDC-141173] | 12.99 |
| COCCN1CCC(CNCC(C)(C)c2nc(-c3ccc(Cl)c(O)c3)c(-c3ccncc3)[nH]2)CC1 [TCMDC-140898] | -79.12 |
| CN(C)CCOc1ccc(/C(=C(/CCCn2ccnc2)c2ccccc2)c2ccc(O)cc2)cc1 [TCMDC-138900] | -20.55 |
